Drawing on PubChem BioAssay (NCI), this text covers growth inhibition for 40 molecules.

This is part of a sample that, as a whole, favours compounds with a hit. Of some 79,000 tested, about 15% had one in any assay. A number with no mark means an inactive call. Cut-off read from the data, not from the text of the source: active = growth inhibition above about 70%; inactive = the rest.

The nature of the assay: NCI Yeast Anticancer Drug Screen. Data for the mlh1 rad18 strain (AID 175). To be noted: S. cerevisiae mlh1 rad18 strain growth inhibition; at 50.0 µM; active compounds read high. The method, boiled down:
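Growth inhibition of the yeast strain was measured after compound exposure and expressed relative to vehicle-treated controls. The strain carries defined defects in DNA damage repair.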
Take `CC(=O)OC1/C=C(/C)CCC2OC2(C)CC2OC(=O)C3(CC3)C12` (stereo not given): the growth inhibition is -7.2%.

As for `CCCCCCCCCCCC(=O)Nc1cc(Cl)c(OC)cc1OC`, the growth inhibition was 48.4%.

As to `CC(C)c1cccc(C(C)C)c1NC(=O)OC1CCCCC1C` (stereo not given), the growth inhibition was -6.4%.

As for `c1ccc(OCCCCN2CCNCC2)cc1`, the growth inhibition was -10.2%.

In the case of `NC(N)=NCCCS`, the growth inhibition was 7.05%.

For `CCN(CC)CCCC(C)NC1CCCc2cc3c(cc21)C(=O)c1ccccc1C3=O` (stereo not given), the growth inhibition was 33.1%.

On to `O=C(N/N=C/c1cccc(C(F)(F)F)c1)c1ccncc1`, for which the growth inhibition was 5.85%.

Regarding `CC(C)C(=O)NCCc1ccccc1`, the growth inhibition is 2.95%.

Take `CC12OC(=O)CC1C(c1ccccc1)(c1ccccc1)O2` (stereo not given): the growth inhibition is -1.85%.

`Clc1ccc(OCc2nnc3n2N=C(c2ccc(Br)cc2)CS3)cc1`: the growth inhibition is 13.6%.

With `O=C1NC(=O)C(c2cccc(F)c2)N1` (stereo not given), the growth inhibition was -7.7%.

As for `COc1ccc2c(c1O)C1(CCN(C)C)CC(=O)CCC1C=C2` (stereo not given), the growth inhibition is 12.4%.

In the case of `COc1cc(C(OC(C)=O)OC(C)=O)c(Cl)cc1OC(C)=O`, the growth inhibition was 11.8%.

Turning to `CCc1nc(Nc2cccc(Cl)c2)c2cnn(-c3ccccc3)c2n1`, the growth inhibition is -6.85%.

Turning to `O=C(O)c1ccc(C(=O)O)nc1`, the growth inhibition was -1.35%.

As for `CN(C)CCCNC(=O)CCNC(=O)c1cc(NC(=O)c2cc(NC(=O)c3cc(NC(=O)c4nccn4C)cn3C)cn2C)cn1C`, the growth inhibition was 7.15%.

For the molecule `O=COC1CCCCCC1`, the growth inhibition was 12.9%.

Take `CCS(=O)CCCN1CCc2ccccc2C1` (stereo not given): the growth inhibition is -5.95%.

With `O=[N+]([O-])c1ccc(N/N=C/c2ccccc2O)c([N+](=O)[O-])c1`, the growth inhibition was 4.2%.

Consider `C/C(=N\NC(=S)N1CC2CCC(CC2)C1)c1cccc(C)n1`, for which the growth inhibition is 13.8%.

`COC(=O)C1(C(=O)OC)CC(=O)c2c(OC(=O)c3cccc(OC)c3C#N)ccc(OC(=O)c3cccc(OC)c3C#N)c2C1`: the growth inhibition was 16.9%.

Take `CN(C)CC(C)(C)CO`: the growth inhibition was 4.95%.

Turning to `CCCCCC(O)c1ccccc1` (stereo not given), the growth inhibition was 17.5%.

As for `C/C(=C/C(=O)O)CC/C=C(/C)C(=O)O`, the growth inhibition was 4.9%.

With `CC[N+](CC)=c1ccc2nc3c(cc(Nc4ccccc4)c4ccccc43)oc-2c1.[Cl][Zn][Cl]`, the growth inhibition is 15.4%.

Take `Nc1nc2nn(-c3ccc(C(=O)NC(CCC(=O)O)C(=O)O)cc3)nc2c(=O)[nH]1` (stereo not given): the growth inhibition was -1.4%.

With `OCC1CCNCC1`, the growth inhibition is 32.2%.

As to `CC(=O)OC1[C@H](OC(C)=O)C2=C(C)[C@@H](OC(C)=O)C[C@@]2(C(C)(C)O)[C@@H](OC(C)=O)[C@H]2[C@@]1(C)[C@@H](OC(C)=O)CC(OC(C)=O)[C@]21CO1` (stereo not given in full), the growth inhibition is -59%.

Turning to `O=C(O)CCc1c[nH]c(=S)[nH]1`, the growth inhibition was -1.7%.

With `CC1(C)NC(c2ccccc2)c2ccsc2-n2cccc21` (stereo not given), the growth inhibition is -8.6%.

Turning to `c1ccc(-c2cc3ccccc3c(-c3ccccc3)c2-c2ccccc2)cc1`, the growth inhibition was -15.9%.

With `Cc1ccc(Nc2ccc(O)cc2)cc1`, the growth inhibition is 26%.

For `CCSC1(SCC)C(=O)OC2=C(CCCCC2)C1N(C)c1ccccc1` (stereo not given), the growth inhibition is -12.7%.

For the molecule `Cn1ccc2c([N+](=O)[O-])cccc2c1=O`, the growth inhibition is 4.35%.

On to `Nc1ccc(C(=O)O)c([N+](=O)[O-])c1`, for which the growth inhibition is -2.1%.

Turning to `Nc1c(Cl)ncnc1NCCCCCCCCCCCCNc1ncnc(Cl)c1N`, the growth inhibition was 1.85%.

With `N#Cc1ccc(-n2cccc2)cc1`, the growth inhibition is -4.5%.

Turning to `CCOC(=O)C1CC1C#N` (stereo not given), the growth inhibition was 7.75%.

In the case of `CCC(=O)c1ccc2ccccc2c1`, the growth inhibition was -0.55%.

For the molecule `CC(C)NC1(C#N)CCN(Cc2ccccc2)CC1`, the growth inhibition was -37.5%.
